{"source": "paper PMC8384837", "about": "“Expanding the binding specificity for RNA recognition by a PUF domain”", "assay_in_all_cases": "yeast three-hybrid, YBZ-1, SC-Leu-His + 0.5 mM 3-AT, 4 days", "settings_in_all_cases": "tags: N-Gal4 AD-HA kept; label: inside an RPR1-promoter hybrid RNA with tandem MS2 sites; ssRNA", "key": {"PUM1 PUF domain R7-RRL": {"target": "PUM1 PUF domain R7-RRL (Homo sapiens, UniProt Q14671 828-1176, S1079R;N1080R;E1083L)", "summary_of_the_method": "(§1)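 Pumilio-1 PUF domain libraries, randomized (NNK) at the three base-contacting residues of each repeat, were co-expressed with matching RNA elements from a centromeric plasmid in strain YBZ-1 (LexA–MS2 coat fusion, HIS3 reporter). Transformants were plated on SC-Leu (input) and SC-Leu-His + 0.5 mM 3-AT (selection) for four days, and repeat regions were PCR-amplified and Illumina-sequenced. The interaction score is the log2 change in variant frequency from input to selection, with pseudocount 1 where absent.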"}, "PUM1 PUF domain R7-TIV": {"target": "PUM1 PUF domain R7-TIV (Homo sapiens, UniProt Q14671 828-1176, S1079T;N1080I;E1083V)", "summary_of_the_method": "as §1"}, "PUM1 PUF domain R4-GPH": {"target": "PUM1 PUF domain R4-GPH (Homo sapiens, UniProt Q14671 828-1176, N971G;H972P;Q975H)", "summary_of_the_method": "as §1"}, "PUM1 PUF domain R4-WSG": {"target": "PUM1 PUF domain R4-WSG (Homo sapiens, UniProt Q14671 828-1176, N971W;H972S;Q975G)", "summary_of_the_method": "as §1"}, "PUM1 PUF domain R8-RFR": {"target": "PUM1 PUF domain R8-RFR (Homo sapiens, UniProt Q14671 828-1176, N1122R;Y1123F;Q1126R)", "summary_of_the_method": "as §1"}, "PUM1 PUF domain R3-VFD": {"target": "PUM1 PUF domain R3-VFD (Homo sapiens, UniProt Q14671 828-1176, C935V;R936F;Q939D)", "summary_of_the_method": "as §1"}, "PUM1 PUF domain R3-KPV": {"target": "PUM1 PUF domain R3-KPV (Homo sapiens, UniProt Q14671 828-1176, C935K;R936P;Q939V)", "summary_of_the_method": "as §1"}, "PUM1 PUF domain R3-CRM": {"target": "PUM1 PUF domain R3-CRM (Homo sapiens, UniProt Q14671 828-1176, Q939M)", "summary_of_the_method": "as §1"}, "PUM1 PUF domain R3-YRE": {"target": "PUM1 PUF domain R3-YRE (Homo sapiens, UniProt Q14671 828-1176, C935Y;Q939E)", "summary_of_the_method": "as §1"}, "PUM1 PUF domain R3-RCS": {"target": "PUM1 PUF domain R3-RCS (Homo sapiens, UniProt Q14671 828-1176, C935R;R936C;Q939S)", "summary_of_the_method": "as §1"}, "PUM1 PUF domain R5-RRD": {"target": "PUM1 PUF domain R5-RRD (Homo sapiens, UniProt Q14671 828-1176, C1007R;Q1011D)", "summary_of_the_method": "as §1"}, "PUM1 PUF domain R1-RWD": {"target": "PUM1 PUF domain R1-RWD (Homo sapiens, UniProt Q14671 828-1176, S863R;R864W;Q867D)", "summary_of_the_method": "as §1"}, "PUM1 PUF domain R1-KRF": {"target": "PUM1 PUF domain R1-KRF (Homo sapiens, UniProt Q14671 828-1176, S863K;Q867F)", "summary_of_the_method": "as §1"}, "PUM1 PUF domain R1-QTR": {"target": "PUM1 PUF domain R1-QTR (Homo sapiens, UniProt Q14671 828-1176, S863Q;R864T;Q867R)", "summary_of_the_method": "as §1"}, "PUM1 PUF domain R6-NYV": {"target": "T1, PUM1 PUF domain R6-NYV (Homo sapiens, UniProt Q14671 828-1176, Q1047V)", "T1 sequence": "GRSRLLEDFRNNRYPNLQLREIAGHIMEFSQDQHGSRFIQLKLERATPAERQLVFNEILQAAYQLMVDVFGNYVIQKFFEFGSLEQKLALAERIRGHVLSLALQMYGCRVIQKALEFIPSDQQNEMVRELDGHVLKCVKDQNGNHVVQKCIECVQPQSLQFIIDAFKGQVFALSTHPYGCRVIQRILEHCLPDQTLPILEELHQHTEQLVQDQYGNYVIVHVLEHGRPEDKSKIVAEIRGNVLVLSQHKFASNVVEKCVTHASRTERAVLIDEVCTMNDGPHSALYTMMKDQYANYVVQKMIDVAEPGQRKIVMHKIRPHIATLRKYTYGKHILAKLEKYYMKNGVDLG", "summary_of_the_method": "as §1"}, "PUM1 PUF domain R6-QRS": {"target": "T2, PUM1 PUF domain R6-QRS (Homo sapiens, UniProt Q14671 828-1176, N1043Q;Y1044R;Q1047S)", "T2 sequence": "T1 sequence with N216Q, Y217R, V220S", "summary_of_the_method": "as §1"}, "PUM1 PUF domain R3-IFT": {"target": "PUM1 PUF domain R3-IFT (Homo sapiens, UniProt Q14671 828-1176, C935I;R936F;Q939T)", "summary_of_the_method": "as §1"}, "PUM1 PUF domain R5-KYS": {"target": "PUM1 PUF domain R5-KYS (Homo sapiens, UniProt Q14671 828-1176, C1007K;R1008Y;Q1011S)", "summary_of_the_method": "as §1"}, "PUM1 PUF domain R8-EWK": {"target": "PUM1 PUF domain R8-EWK (Homo sapiens, UniProt Q14671 828-1176, N1122E;Y1123W;Q1126K)", "summary_of_the_method": "as §1"}, "PUM1 PUF domain R5-RHN": {"target": "PUM1 PUF domain R5-RHN (Homo sapiens, UniProt Q14671 828-1176, C1007R;R1008H;Q1011N)", "summary_of_the_method": "as §1"}}, "note": "Where a chain is given by its changes, count along the chain named.", "data": [{"sequence": "GGCUAGAACUAGUGGAUCCCCCGGCGCCCGGCGGCUCGAGCCCGGGUAAGUUUAAAUAGUCUGCAUGCCGCCGGGCGCCAUGCCUGCAGGUCGACUCUAGAAAACAUG", "values": [{"measurement": "binding signal", "setting": "PUM1 PUF domain R7-RRL", "value": "6.01 log2 enrichment (interaction score)"}, {"measurement": "binding signal", "setting": "PUM1 PUF domain R7-TIV", "value": "2.5 log2 enrichment (interaction score)"}]}, {"sequence": "GGCUAGAACUAGUGGAUCCCCCGGCGCCCGGCGGCUCGAGCCCGGGUAAGUGUAUAUAGUCUGCAUGCCGCCGGGCGCCAUGCCUGCAGGUCGACUCUAGAAAACAUG", "values": [{"measurement": "binding signal", "setting": "PUM1 PUF domain R4-GPH", "value": "1.26 log2 enrichment (interaction score)"}, {"measurement": "binding signal", "setting": "PUM1 PUF domain R4-WSG", "value": "3.48 log2 enrichment (interaction score)"}]}, {"sequence": "GGCUAGAACUAGUGGAUCCCCCGGCGCCCGGCGGCUCGAGCCCGGGUAAGCGUAAAUAGUCUGCAUGCCGCCGGGCGCCAUGCCUGCAGGUCGACUCUAGAAAACAUG", "values": [{"measurement": "binding signal", "setting": "PUM1 PUF domain R8-RFR", "value": "6.81 log2 enrichment (interaction score)"}]}, {"sequence": "GGCUAGAACUAGUGGAUCCCCCGGCGCCCGGCGGCUCGAGCCCGGGUAAGUCUAAAUAGUCUGCAUGCCGCCGGGCGCCAUGCCUGCAGGUCGACUCUAGAAAACAUG", "values": [{"measurement": "binding signal", "setting": "PUM1 PUF domain R7-RRL", "value": "5.23 log2 enrichment (interaction score)"}]}, {"sequence": "GGCUAGAACUAGUGGAUCCCCCGGCGCCCGGCGGCUCGAGCCCGGGUAAGUGUAAUUAGUCUGCAUGCCGCCGGGCGCCAUGCCUGCAGGUCGACUCUAGAAAACAUG", "values": [{"measurement": "binding signal", "setting": "PUM1 PUF domain R3-VFD", "value": "5.14 log2 enrichment (interaction score)"}, {"measurement": "binding signal", "setting": "PUM1 PUF domain R3-KPV", "value": "3.62 log2 enrichment (interaction score)"}]}, {"sequence": "GGCUAGAACUAGUGGAUCCCCCGGCGCCCGGCGGCUCGAGCCCGGGUAAGUGUAAGUAGUCUGCAUGCCGCCGGGCGCCAUGCCUGCAGGUCGACUCUAGAAAACAUG", "values": [{"measurement": "binding signal", "setting": "PUM1 PUF domain R3-CRM", "value": "1.46 log2 enrichment (interaction score)"}, {"measurement": "binding signal", "setting": "PUM1 PUF domain R3-YRE", "value": "3.13 log2 enrichment (interaction score)"}, {"measurement": "binding signal", "setting": "PUM1 PUF domain R3-RCS", "value": "4.81 log2 enrichment (interaction score)"}]}, {"sequence": "GGCUAGAACUAGUGGAUCCCCCGGCGCCCGGCGGCUCGAGCCCGGGUAAGUGUAACUAGUCUGCAUGCCGCCGGGCGCCAUGCCUGCAGGUCGACUCUAGAAAACAUG", "values": [{"measurement": "binding signal", "setting": "PUM1 PUF domain R3-VFD", "value": "2.56 log2 enrichment (interaction score)"}]}, {"sequence": "GGCUAGAACUAGUGGAUCCCCCGGCGCCCGGCGGCUCGAGCCCGGGUAAGUGUUAAUAGUCUGCAUGCCGCCGGGCGCCAUGCCUGCAGGUCGACUCUAGAAAACAUG", "values": [{"measurement": "binding signal", "setting": "PUM1 PUF domain R5-RRD", "value": "5.74 log2 enrichment (interaction score)"}]}, {"sequence": "GGCUAGAACUAGUGGAUCCCCCGGCGCCCGGCGGCUCGAGCCCGGGUAAGUGUAAAUGGUCUGCAUGCCGCCGGGCGCCAUGCCUGCAGGUCGACUCUAGAAAACAUG", "values": [{"measurement": "binding signal", "setting": "PUM1 PUF domain R1-RWD", "value": "2.32 log2 enrichment (interaction score)"}]}, {"sequence": "GGCUAGAACUAGUGGAUCCCCCGGCGCCCGGCGGCUCGAGCCCGGGUAAGUGUACAUAGUCUGCAUGCCGCCGGGCGCCAUGCCUGCAGGUCGACUCUAGAAAACAUG", "values": [{"measurement": "binding signal", "setting": "PUM1 PUF domain R4-WSG", "value": "2.7 log2 enrichment (interaction score)"}]}, {"sequence": "GGCUAGAACUAGUGGAUCCCCCGGCGCCCGGCGGCUCGAGCCCGGGUAAGUGUAAAUCGUCUGCAUGCCGCCGGGCGCCAUGCCUGCAGGUCGACUCUAGAAAACAUG", "values": [{"measurement": "binding signal", "setting": "PUM1 PUF domain R1-KRF", "value": "3.25 log2 enrichment (interaction score)"}, {"measurement": "binding signal", "setting": "PUM1 PUF domain R1-QTR", "value": "2.41 log2 enrichment (interaction score)"}]}, {"sequence": "GGCUAGAACUAGUGGAUCCCCCGGCGCCCGGCGGCUCGAGCCCGGGUAAGUGUAAAUAGUCUGCAUGCCGCCGGGCGCCAUGCCUGCAGGUCGACUCUAGAAAACAUG", "values": [{"measurement": "binding signal", "setting": "PUM1 PUF domain R8-RFR", "value": "6.72 log2 enrichment (interaction score)"}, {"measurement": "binding signal", "setting": "PUM1 PUF domain R3-CRM", "value": "3.01 log2 enrichment (interaction score)"}, {"measurement": "binding signal", "setting": "PUM1 PUF domain R4-GPH", "value": "4.16 log2 enrichment (interaction score)"}, {"measurement": "binding signal", "setting": "PUM1 PUF domain R3-VFD", "value": "6.45 log2 enrichment (interaction score)"}, {"measurement": "binding signal", "setting": "PUM1 PUF domain R6-NYV", "value": "4.01 log2 enrichment (interaction score)"}, {"measurement": "binding signal", "setting": "PUM1 PUF domain R6-QRS", "value": "4.63 log2 enrichment (interaction score)"}, {"measurement": "binding signal", "setting": "PUM1 PUF domain R4-WSG", "value": "1.85 log2 enrichment (interaction score)"}, {"measurement": "binding signal", "setting": "PUM1 PUF domain R3-IFT", "value": "4.66 log2 enrichment (interaction score)"}, {"measurement": "binding signal", "setting": "PUM1 PUF domain R5-KYS", "value": "2.35 log2 enrichment (interaction score)"}, {"measurement": "binding signal", "setting": "PUM1 PUF domain R8-EWK", "value": "3.5 log2 enrichment (interaction score)"}, {"measurement": "binding signal", "setting": "PUM1 PUF domain R5-RRD", "value": "2.72 log2 enrichment (interaction score)"}]}, {"sequence": "GGCUAGAACUAGUGGAUCCCCCGGCGCCCGGCGGCUCGAGCCCGGGUAAGUGUGAAUAGUCUGCAUGCCGCCGGGCGCCAUGCCUGCAGGUCGACUCUAGAAAACAUG", "values": [{"measurement": "binding signal", "setting": "PUM1 PUF domain R5-RHN", "value": "4.79 log2 enrichment (interaction score)"}]}, {"sequence": "GGCUAGAACUAGUGGAUCCCCCGGCGCCCGGCGGCUCGAGCCCGGGUAAGUGUCAAUAGUCUGCAUGCCGCCGGGCGCCAUGCCUGCAGGUCGACUCUAGAAAACAUG", "values": [{"measurement": "binding signal", "setting": "PUM1 PUF domain R5-KYS", "value": "3.71 log2 enrichment (interaction score)"}, {"measurement": "binding signal", "setting": "PUM1 PUF domain R5-RRD", "value": "5.76 log2 enrichment (interaction score)"}]}]}
